POLI inh = qHTS for Inhibitors of Polymerase Iota; DNA polymerase iota (Homo sapiens), Q9UNA4; Pol iota fluorescent replication assay, 10 min; 390,000 compounds, 1% hits; Potency, µM (series often up to 115 µM), for inactives: top-dose activity, negative = inhibition, most hits filed as inhibitors
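Fluorescent replication assay read twice, at 0 min and 10 min after adding 50 nM (final) substrate. Enzyme (10 nM) and compounds were first incubated 15 min at room temperature; enzyme-free buffer wells were negative controls.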
Pol beta inh = qHTS Assay for Inhibitors of DNA Polymerase Beta. P06746. 340,000 compounds, 1.3% hits. Potency, µM (titrated, usually from 114 µM), for the others: top-dose activity change, negative = inhibition, actives largely listed as inhibitors. Pol beta primer extension/strand displacement, fluorescence kinetic; also: % is scaled to controls: 0 for no effect and ±100 for the full control effect
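Homogeneous kinetic assay of primer extension and strand displacement by 10 nM Pol beta, preincubated 15 min at room temperature with compound before 50 nM substrate (final) was added. Read at 0 and 10 min; four-parameter Hill fit.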
Pol eta inh = qHTS for Inhibitors of Polymerase Eta | DNA polymerase eta (Homo sapiens), Q9Y253 | recombinant Pol eta, fluorescent DNA replication assay | Potency, µM (doses to about 114 µM), without a hit: top-dose activity change, negative = inhibition, usual class: inhibitors | 390,000 compounds, 1.2% hits | AID 588591, 2011; also: % is scaled to controls: 0 for no effect and ±100 for the full control effect
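Pol eta at 10 nM preincubated with compounds 15 min at room temperature; reaction started with fluorescent substrate (50 nM final) and read kinetically at 0 and 10 min.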
Pol kappa inh = qHTS for Inhibitors of Polymerase Kappa. AID 588579, 2011. 400,000 compounds, 0.53% hits. DNA polymerase kappa (Homo sapiens), Q9UBT6. purified Pol kappa, fluorescent DNA synthesis assay, 10 min. Potency, µM (titrated, usually from 107 µM), for the others: at the highest dose activity, negative = inhibition, usual class: inhibitors; also: % is scaled to controls: 0 for no effect and ±100 for the full control effect
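10 nM Pol kappa was preincubated with compounds for 15 min at room temperature. Reaction started with 50 nM (final) substrate. Fluorescence read kinetically at 0 and 10 min.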
GLS inhibitor = qHTS for Inhibitors of Glutaminase (GLS) | GLS enzymatic activity, qHTS titration | AID 624170, 2012 | Potency, µM (highest dose often 45.5 µM), for the others: at the highest dose activity change, negative = inhibition, most hits filed as inhibitors | Glutaminase kidney isoform, mitochondrial (Homo sapiens), O94925 | 410,000 compounds, 0.21% hits; also: % is scaled to controls: 0 for no effect and ±100 for the full control effect
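Enzyme dispensed in phosphate buffer (45 mM, pH 8.2, 0.02% Tween-20), compounds pinned in, then 1 mM L-glutamine solution and the glutamate oxidase–HRP–Amplex Red mix added; fluorescence read immediately and again after 30 min at room temperature.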
APE1 inh = qHTS Assay for Inhibitors of the Human Apurinic/apyrimidinic Endonuclease 1 (APE1) | recombinant APE1, TAMRA/BHQ-2 abasic DNA cleavage fluorescence | Potency, µM (highest dose often 65.8 µM), without a hit: at the top dose activity change, negative = inhibition, usual class: inhibitors | 350,000 compounds, 0.35% hits;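 also: plate controls were vehicle for no effect and reference inhibitor for full effect; nearly all actives have a fitted effect of over 55% in size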
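Endonuclease cleavage of a quenched abasic-site DNA duplex (50 nM) by APE1 (0.75 nM) was tracked by TAMRA dequenching. Compounds were preincubated with enzyme 15 min at room temperature; data normalized to buffer-only and DMSO wells plus NSC13755 control.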
* = called active by the depositor; ? = inconclusive; . = no result shown; [ ] = remark or other dose. The list is not random: actives were taken first. Their share in the collection is about 2.4%. Calls follow the shape of the dose curve; as a rule, active = well fitted curve in the direction sought with a large enough effect; inconclusive = small, poorly fitted or top-dose-only effect, or another doubt; inactive = no such curve, though single readings can be large; an effect the other way counts as inactive or inconclusive. Potency is read from the fitted curve at half-maximal effect.

SMILES	POLI inh	Pol beta inh	Pol eta inh	Pol kappa inh	GLS inhibitor	APE1 inh
O=c1cc(/C=C/c2c(F)cccc2Cl)[nH]c2ccccc12	12.7%	26.6%	11.2µM*	-10.2%	6.8%	5.5%
COc1ccc(C(C)=O)cc1COC(=O)c1ccc(N)c([N+](=O)[O-])c1	31.6µM*	-5.7%	-15.7%	-3.7%	13.1%	-5.2%
COc1cccc2c1Oc1ncccc1N(C(=O)CCC(=O)NCc1cccc(C)c1)C2	39.8µM*	27.2%	-7.1%	-45.0%	-6.7%	43.5%
CC(C)(C)c1ccc(C(=O)OCC(=O)Nc2sc3c(c2C#N)CCC3)cc1	10.6%	7.4%	-8.5%	-0.9%	8.4%	2.1%
CC1=C(C(N)=O)S(=O)(=O)c2ccccc21	25.6%	90.7%	-16.0%	-5.5%	32.0%	17.4%
O=C(O)/C(=C\c1ccco1)NC(=O)c1ccc(Br)o1	?	.	20µM*	-28.6%	?	.
O=C(CCS(=O)(=O)c1ccccc1)Nc1nnc(C(F)(F)F)s1	6.2%	50.1µM*	-10.3%	-0.1%	-9.0%	19.3%
C/C=C/C=C/C(=O)N1CC2(CC(c3cccc(NC(=O)/C=C/C)c3)=NO2)C[C@@H]1C(N)=O (stereo partly specified)	39.8µM*	-1.3%	?	?	-11.2%	1.2%
COc1ccc(OC)c2c(=O)cc(C(=O)O)[nH]c12	158.7%	-26.5%	-9.9%	-1.0%	34.4%	-5.5%
Cc1ccc(CNC(=O)CN(c2cccc([N+](=O)[O-])c2)S(C)(=O)=O)cc1	64.1%	-1.7%	1.8%	-8.0%	0.5%	-7.0%
CCCOc1ccc(/C=N/NC(=O)c2ccc(Cn3cc([N+](=O)[O-])cn3)o2)cc1	?	31.6µM*	-6.3%	-15.8%	21.9%	-5.1%
CC[C@H](C)C1NC(=O)[C@H](CC(=O)O)NC(=O)c2cc([N+](=O)[O-])cc(I)c2NCCC(C(N)=O)NC1=O (stereo partly specified)	?	0.9%	25.1µM*	79.4µM*	?	?
COCC(C)N1CCC(n2nccc2NC(=O)c2ccccc2Cl)CC1 (stereo unspecified)	-3.6%	.	-7.1%	-7.1%	3.0%	.
COc1ccc(Nc2cc3n(c(=O)n2)CCc2cc(OC)c(OC)cc2-3)cc1	196.2%	-24.7%	-20.7%	-11.6%	-20.7%	-15.9%
COc1ccc(N(C)S(=O)(=O)c2c(C)[nH]c(=O)[nH]c2=O)c(OC)c1	89.1µM*	3.5%	-12.9%	-6.8%	-16.4%	1.0%
CC1CCCC(NC(=O)COC(=O)c2ccccc2[N+](=O)[O-])C1C (stereo unspecified)	61.3%	-2.5%	0.8%	-12.0%	-0.4%	3.1%
CC(C)(C)c1ccc(OCCSc2nc(-c3cccs3)nc3cc(=O)[nH]n23)cc1	25.1%	31.6µM*	?	?	?	.
O=c1c2nc(Br)n([C@@H]3O[C@@H]4CO[P@@](O)(=S)O[C@H]4[C@H]3O)c2nc2[nH]c(-c3ccccc3)cn12	.	.	.	?	.	12.6µM*
Cc1ccc(-c2csc(NC(=O)c3cccc(C)c3)c2C(=O)O)cc1	-10.1%[58.9 µM]	.	-8.1%	-5.8%	5.9%	.
CC(/C=N/Nc1ccc2nncn2n1)=C\c1ccccc1	-4.0%	?	79.4µM*	-5.4%	-7.1%	-2.1%
CC1=NN(c2ccccc2)C(=O)/C1=C\C=C1/N(C)c2ccccc2C1(C)C	-18.9%	15.9%	-10.6%	-8.9%	9.0%	-2.8%
Cc1noc(-c2ccc(N3CCCCC3C)c([N+](=O)[O-])c2)n1 (stereo unspecified)	-11.9%	39.8µM*	-18.5%	-11.6%	1.2%	.
O=C1/C(=C\c2ccc(-c3ccccc3Cl)o2)SC(=S)N1CC1CCCO1 (stereo unspecified)	2.5%	-1.3%	-1.1%	-16.6%	-16.5%	-1.7%
COC(=O)c1c(NC(=O)CN2C(=O)NC3(CCC(C)CC3)C2=O)sc2c1CCC2 (stereo unspecified)	?	.	3.2%	-13.4%	3.8%	-2.0%
O=C(COc1ccccc1[N+](=O)[O-])OCC(=O)c1ccc(Br)s1	-19.3%	.	79.4µM*	-21.1%	-20.9%	-6.7%

Screening results deposited in PubChem by National Center for Advancing Translational Sciences (NCATS).
